Rows were chosen to be rich in hits. Some 3.9% of all compounds tested hit in one or more screens of this group.
HepG2 viability – counter-screen for TGF-b inhibitors: cytotoxicity in HepG2 cells; actives 0.76% (n = 410,000); Potency, µM (top dose mostly 46.1 µM), without a hit: top-dose activity change, negative = cytotoxicity, most hits filed as cytotoxic; HepG2 CAGA-GFP viability, ATP luminescence, 18 h
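CellTiter-Glo luminescence gave cytotoxicity after 18 hours at 37 degrees C. The cells were HepG2 CAGA-GFP in 1% FBS DMEM, stimulated with 500 pg/mL TGF-beta after compound addition. %Activity was normalised to no-cell wells (complete cell-killing) and DMSO (no toxicity), and curves were fitted and classified.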
HT1080 IDH1KD tx – toxicity to HT-1080 IDH1 knockdown cells (counter line); HT-1080 IDH1 knockdown viability, ATP luminescence, 48 h; Potency, µM (top dose mostly 46.1 µM), without a hit: at the highest dose activity, negative = toxicity, hits mostly cytotoxic; actives 2% (n = 360,000);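 further: 0% = DMSO wells and -100% = cell-free medium wells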
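CellTiter-Glo luminescence after 48 h compound exposure at 37 degrees C of IDH1-knockdown HT-1080 cells in 5% FBS RPMI. %Activity scaled between DMSO wells and cell-free media wells, with curves fitted and assigned curve classes.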
ATXN2 expr inh – reduces ATXN2 reporter expression in HEK-293 cells; HEK-293 ATXN2-luciferase reporter, luminescence, 24 h; Potency, µM (doses to about 57 µM), inactives show at the highest dose activity change, negative = inhibition, usual class: inhibitors; actives 0.72% (n = 360,000); further: on the % scale 0 is the no-effect control and ±100 the full control effect; nearly all actives have a fitted effect of over 55% in size
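ATXN2-luciferase reporter cells (luciferase flanked by upstream and downstream ATXN2 gene portions) were treated 24 h at 37 °C with compounds at up to 57 uM. SteadyGlo luminescence gave expression; GF-AFC fluorescence gave viability.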
TGFb inhibitor – TGF-b pathway inhibition | AID 588855 | HepG2 CAGA-GFP TGF-b/SMAD3 reporter, GFP fluorescence, 18 h; TGF-beta stimulated, 500 pg/mL final | Potency, µM (highest dose often 46.1 µM), for inactives: top-dose activity, negative = inhibition, hits mostly inhibitors | actives 1.2% (n = 410,000); further: on the % scale 0 is the no-effect control and ±100 the full control effect; nearly all actives have a fitted effect of over 65% in size
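Per well, imaged GFP fluorescence of HEPG2 CAGA-GFP cells gives the signal; cells get compound, then TGF-beta (500 pg/mL final), 18 h at 37 degrees C; %Activity versus -TGF-beta and +DMSO controls.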
HT1080-NT tox – kills 2HG-producing HT-1080-NT fibrosarcoma cells; Potency, µM (top dose mostly 46.1 µM), inactives show at the highest dose activity, negative = less viability, hits mostly cytotoxic; HT-1080-NT fibrosarcoma viability, CellTiter-Glo ATP luminescence, 48 h; actives 1.6% (n = 360,000);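 further: NT is the 2HG producing partner of a matched IDH1 knockdown line; 0% = DMSO-treated cells and -100% = media-only wells without cells; nearly all actives have a fitted effect of over 55% in size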
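HT-1080-NT fibrosarcoma cells (2HG-overproducing), 750 cells/well in RPMI with 5% FBS, dosed after 2 h and incubated 48 h at 37C. CellTiter-Glo luminescence normalized to DMSO and no-cell wells; concentration-response curves fitted and classed.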
ATXN viability – cell viability loss in ATXN counter-screen. Potency, µM (series often up to 56.7 µM), hits mostly cytotoxic. S2 cells (HEK-293 line with an ATXN2-luciferase reporter) viability, CellTiter-Fluor protease fluorescence, 24 h. actives 0.49% (n = 400,000). AID 651635; further: nearly all actives have a fitted effect of over 40% in size
* marks the source's active call; other numbers are inactive results; i = inactive; ? = inconclusive; nt = no result shown; ! = repeats disagree. The call rests on the fitted dose curve; in most records, active means well fitted curve in the direction sought with a large enough effect; inconclusive means small, poorly fitted or top-dose-only effect, or another doubt; inactive means no such curve, though single readings can be large; an effect the other way counts as inactive or inconclusive. Potency means the concentration at half of the fitted maximal effect.

SMILES	HepG2 viability	HT1080 IDH1KD tx	ATXN2 expr inh	TGFb inhibitor	HT1080-NT tox	ATXN viability
Cc1cc(NC(=O)CCNS(=O)(=O)c2ccc3c(c2)CCCC(=O)N3)ccc1Br	-11%	nt	-17%	-10%	nt	i
Cc1ccc(CNc2nc(NCC3CC3)nc3ccsc23)c(C)c1	-95%	16µM*	-8%	?	15µM*	nt
COc1ccccc1-c1c(C#N)c(N)nc2c1CCc1ccccc1-2	-53%	16µM*	34%	-23%	15µM*	i
Cc1cccc2cc(CN(CC3CCCO3)C(=O)c3ccccc3F)c(N(C)C)nc12 (configuration not stated)	nt	nt	nt	nt	nt	i
C=CCNC(=S)N/N=C/c1ccc(OCc2ccccc2Cl)cc1	-30%	3.2µM*	11%	-24%	3.2µM*	i
COc1ccc(-c2n(CC(=O)OC3CC(C)CCC3C(C)C)c3ccccc3[n+]2C)cc1 (configuration not stated)	11µM*	5.8µM*	7.5µM*	5µM*	6.5µM*	?
COc1ccc(OCC(O)CN2CCC(CN3C(=O)c4cccc5cccc(c45)C3=O)CC2)cc1 (configuration not stated)	-51%	?	?	?	23µM*	?
CN1CCN(CCCC(=O)c2ccc(C3CCCC3)cc2)CC1	-44%	33µM*	-24%	?	?	i
O=c1[nH]c(=S)[nH]c2n[nH]nc12	-12%	nt	nt	-1%	nt	nt
Cc1cc(C(=O)NCCc2ccc(Cl)cc2)c2ccccc2n1	-22%	?	-12%	-5%	-21%	i
CCc1cccc2c(CCO)c[nH]c12	nt	nt	17%	nt	nt	i
O=C(Nc1cc(Sc2nc3ccccc3s2)cc([N+](=O)[O-])c1)c1ccccc1	-2%	-25%	-23%	?	-22%	i
Cc1ccc(C)c(NC(=O)C(OC(=O)c2ccc(CO)cc2)c2ccccc2)c1 (configuration not stated)	-12%	-9%	11%	-5%	-14%	i
Cc1cc2cc(CCNC(=O)C(=O)c3c[nH]c4ccccc34)c(=O)[nH]c2cc1C	-20%	13µM*	-36%	?	?	?
CC1=NN(C(=O)c2ccc(Br)cc2)C(O)(C(F)(F)OC(F)(F)F)C1 (configuration not stated)	-60%	-11%	-8%	16µM*	-1%	i
COC(=O)C12OCC34C(CC5C(C)=C(O)C(=O)CC5(C)C3C(O)C1O)OC(=O)C(OC(=O)C=C(C)C)C24 (configuration not stated)	0%	0.037µM*	?	-54%	-26%	?
COc1cc(C2C(C(=O)Nc3ccc(C)cc3C)=C(C)Nc3nc(SCc4ccccc4)nn32)cc(OC)c1OC (configuration not stated)	0%	nt	8%	7%	nt	i
COc1c(O[C@@H]2O[C@H](CO)[C@@H](O)[C@H](O)[C@H]2O)cc2c(c1OC)-c1ccc(SC)c(=O)cc1[C@@H](NC(C)=O)CC2	nt	nt	nt	nt	nt	i
COc1cc(=O)n2c(c1C(=O)NCc1nonc1C)CCN(C(=O)c1cccc(C)c1C)CC2	nt	nt	nt	nt	nt	i
COC(=O)CCC(=O)Nc1ccc(Cl)c(Cl)c1	-17%	0%	-7%	-6%	9%	i
Cc1cnc(C)c(-c2cc(F)cc3c2OC(CNC(=O)CN2CCCC2)C3)n1 (configuration not stated)	nt	nt	nt	nt	nt	i
CCc1cc2c(cc3c(=O)n(CC(=O)NCc4cc(Br)ccc4OC)ncn32)s1	8%	nt	nt	-4%	nt	nt
COc1cc(OC)c(/C=C/c2nccc3ccccc23)c(OC)c1	-31%	nt	nt	?	nt	nt
COc1ccc(NS(=O)(=O)c2cc(NC(=O)c3ccc(=O)[nH]c3)ccc2N2CCCC2)cc1	0%	2.1µM*	2%	-1%	?	?
COc1cc2c(c(OC)c1OC)-c1ccc(NC(=O)c3ccc(F)cc3)c(=O)cc1[C@@H](NC(C)=O)CC2	-15%	?	nt	?	?	i
SMILES	HepG2 viability	HT1080 IDH1KD tx	ATXN2 expr inh	TGFb inhibitor	HT1080-NT tox	ATXN viability
CCOc1cc(/C=N/N=C/c2ccc(O)c(OCC)c2)ccc1O	-13%	3%	-4%	-10%	-1%	i
O=C(Cc1csc(Nc2nc(=S)[nH]c3ccccc23)n1)NCCCN1CCN(c2ccccc2F)CC1	-58%	21µM*	?	?	21µM*	nt
CCc1cccc2c(C(=S)N3CCOCC3)c[nH]c12	20%	23%	8%	-2%	11%	?
Cc1cc(=O)oc2cc(O)cc(O)c12	-8%	1.6µM*	-9%	0%	-30%	?
COc1cc(OC)c(OC)cc1CN1CCCC(c2[nH]ncc2-c2cccc(C(F)(F)F)c2)C1 (configuration not stated)	nt	nt	nt	nt	nt	i
CCn1c(COc2c(C)cccc2C)nnc1SCC(=O)N1CCN(c2ccccc2)CC1	-4%	-15%	?	?	-10%	i
CC(=O)c1cccc(NC(=O)c2ccc([N+](=O)[O-])o2)c1	-90%	?	-18%	?	15µM*	?
O=C(c1cccc(N2CCCC2=O)c1)N1CCN(c2cccc(Cl)c2)CC1	-33%	13µM*	nt	?	?	i
COCc1ccc(C(=O)N2CCCC(CCC(=O)NCc3ccccc3F)C2)o1 (configuration not stated)	0%	?	-23%	-14%	15µM*	i
CCOC(=O)C1=C(C)NC(=S)N(C(C)=O)C1c1ccc(Cl)cc1 (configuration not stated)	-32%	13µM*	-31%	?	?	i
CCOc1ccc2nc(N3CCCC(C(=O)Nc4cc(Cl)c(OC)cc4OC)C3)sc2c1 (configuration not stated)	-10%	nt	nt	22%	nt	nt
Cc1ccc(CCNC(=O)CCn2nc(-c3ccc(Cl)cc3)ccc2=O)cc1	-28%	nt	-7%	-14%	nt	i
CCOc1ccc(S(=O)(=O)N2CCN(c3cc(Cl)ccc3Cl)CC2)c2ccccc12	-21%	nt	-8%	13%	nt	i
CC(NC(=O)CN(c1cccc(C(F)(F)F)c1)S(=O)(=O)c1ccc(Cl)c([N+](=O)[O-])c1)c1ccccc1 (configuration not stated)	-100%	18µM*	?	?	23µM*	?
Cc1ccc([N+](=O)[O-])cc1S(=O)(=O)Nc1cccc(S(=O)(=O)Nc2ccccc2C(=O)O)c1	18%	2%	3%	11%	5%	i
CCCCCc1c(-c2ccc(Cl)cc2)ncn1CCc1ccccc1OC	nt	16µM*	0%	nt	?	nt
